High-throughput results from PubChem BioAssay.
sEH act: increases human soluble epoxide hydrolase activity; P34913; purified human sEH enzymatic activity, activator screen; activation, % at 2 µM; 0.04% of 91,000 active; AID 717; in the data active = activation above about 37%
sEH inh: blocks human soluble epoxide hydrolase activity | P34913 | recombinant human sEH enzymatic activity assay | inhibition, % at 2 µM | 0.34% of 91,000 active | AID 707; in the data active = inhibition above about 80%
CYP2C19 activ: increases human CYP2C19 enzyme activity; P33261; recombinant CYP2C19, luciferin-H EGE luminescence; stronger effect = higher value; 0 = fully inhibited enzyme, 1 = untreated enzyme; activation factor at 5 µM; 96,000 tested, under 10 active; AID 1025;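 active = activation factor of at least 2 at 5 µM in the primary screen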
Target sequence (P33261 whole entry, looked up): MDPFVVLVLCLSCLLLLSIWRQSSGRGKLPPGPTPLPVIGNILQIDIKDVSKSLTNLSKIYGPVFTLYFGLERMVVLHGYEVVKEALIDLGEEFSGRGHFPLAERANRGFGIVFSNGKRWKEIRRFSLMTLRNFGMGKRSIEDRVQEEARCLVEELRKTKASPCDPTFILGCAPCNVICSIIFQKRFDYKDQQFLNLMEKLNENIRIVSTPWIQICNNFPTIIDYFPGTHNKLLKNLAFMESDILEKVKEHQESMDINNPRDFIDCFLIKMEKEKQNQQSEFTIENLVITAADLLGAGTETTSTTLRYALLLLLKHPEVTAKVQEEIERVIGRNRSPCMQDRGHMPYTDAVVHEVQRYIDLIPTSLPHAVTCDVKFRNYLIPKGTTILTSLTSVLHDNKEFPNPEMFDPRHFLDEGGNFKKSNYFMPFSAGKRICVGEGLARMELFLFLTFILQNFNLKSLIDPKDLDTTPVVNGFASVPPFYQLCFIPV
CYP2C19 inh: blocks human cytochrome P450 2C19; P33261; CYP2C19 Supersomes, luciferin-H EGE luminescence, 30 min; inhibition, % at 5 µM; 21% of 96,000 active;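 active = CYP2C19 inhibition above a set limit at 5 µM in the primary screen, cut at about 50% in these data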
CYP2C9 act: increases human cytochrome P450 2C9 activity. recombinant CYP2C9, luciferin-H conversion, luminescence; stronger effect = higher value; factor 1 = untreated enzyme, 0 = blocked. AID 1024. 1.4% of 96,000 active. activation factor at 5 µM;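 active = activation factor of 2 or more for CYP2C9 at a 5 µM dose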
CYP2C9 inh: inhibitors of human CYP2C9. 20% of 96,000 active. inhibition, % at 5 µM. CYP2C9 Supersomes, luciferin-H conversion, luminescence. P11712. AID 777;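 active = blocking of liver enzyme CYP2C9 beyond about 50% at 5 µM, limit read from the data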
Large screens that a line does not name were inactive. An excerpt weighted towards active compounds, which were near 27% of everything screened.

Cc1cccc(C)c1OCC(O)Cn1c2ccccc2c2ccccc21 (stereo unspecified)	CYP2C9 inh 75
COc1cc2cc(Br)cc(Br)c2nc1C	none
COc1cccc(Sc2ccccc2CN(C)C)c1	CYP2C19 inh 72
CCN(CC)CCNC(=O)CCCNC(=O)Cn1cnc2sc(C)c(C)c2c1=O	none
CC(=O)C1=C(C)OC(N)=C(C#N)C1c1ccco1 (stereo unspecified)	none
CC(=O)c1cccc(NC(=O)CCS(=O)(=O)c2cccc3nonc23)c1	none (no result: sEH act, sEH inh)
CC(C)(C)C(=O)Nc1sc2c(c1C#N)CCCCC2	none (no result: CYP2C19 activ, CYP2C19 inh, CYP2C9 act, CYP2C9 inh)
Cc1cc(NS(=O)(=O)N(C)C)ccc1C(C)C	CYP2C19 inh 90, CYP2C9 inh 77
C=Cn1ccnc1P(=S)(c1ccc2c(c1)c1ccccc1n2CC)c1nccn1C=C	none
CC(=O)Nc1nonc1NC(=O)CSc1ncn[nH]1	none
COC(=O)Cn1nc(-c2ccc(C)c(S(=O)(=O)N(C)C)c2)c2ccccc2c1=O	CYP2C9 inh 59 (no result: sEH act, sEH inh)
CCOC(=O)CN1N=C(/C=C/c2ccc(OC)cc2)CCC1=O	none
Fc1cccc(CN2CCN(c3ncccn3)CC2)c1	none (no result: sEH act, sEH inh)
CC(NC(=O)CSc1nnc(-c2cccc(S(=O)(=O)N3CCCCC3)c2)o1)C12CC3CC(CC(C3)C1)C2 (stereo unspecified)	sEH inh 93, CYP2C19 inh 68, CYP2C9 inh 91
Cc1ccc(NC(=O)c2cccc3c2C(=O)N(C2CCCCC2)C3)cc1	none
O=C(CN(CC1CCCO1)S(=O)(=O)c1ccc(S(=O)(=O)NCC2CCCO2)cc1)Nc1ccccc1 (stereo unspecified)	CYP2C9 inh 90.4
Cc1cccc(NC(=O)CSc2nccn2C)c1	none (no result: CYP2C19 activ, CYP2C19 inh, CYP2C9 act, CYP2C9 inh)
CC(O)C(NS(=O)(=O)c1ccc(Cl)cc1)C(=O)OCc1nnc(-c2ccccc2)o1 (stereo unspecified)	none
COc1ccc(CNC(=O)/C=C/c2cc([N+](=O)[O-])ccc2OC(F)F)cc1	none
C=CCc1ccccc1OCC(=O)OCCNC(=O)c1cccnc1	none
CCC(C)(C)NC(=O)CN(C(=O)CNS(=O)(=O)c1ccccc1)c1ccccc1	none
O=C(Nc1ccc(Cl)cc1)N1CCC(c2nc(-c3cccs3)no2)CC1	none (no result: sEH act, sEH inh)
Clc1cccc(-c2nnc(-c3ccccc3)o2)c1	none
Cc1sc(-c2ccncc2)nc1OC(=O)c1ccc(Cl)cc1	CYP2C19 inh 90, CYP2C9 inh 88
CCN1CCN(S(=O)(=O)c2cc(OC)c(Cl)cc2OC)CC1	none
Cc1ccc(S(=O)(=O)c2nc(C)c3c(n2)CCC3)cc1	CYP2C9 act 2.2
C=CCn1c(SCc2cc(=O)n3ccsc3n2)nc2scc(C3CC3)c2c1=O	none (no result: sEH act, sEH inh)
CCCCNC(=O)NS(=O)(=O)c1ccc(C(=O)OC)o1	none
COc1ccc(S(=O)(=O)N(C)CC(=O)NC2CCCCC2)cc1Cl	CYP2C19 inh 53, CYP2C9 act 2.4
CCc1ccc2[nH]c(=O)c(CN(Cc3ccc(F)cc3)C(c3nnnn3CCN3CCOCC3)C(C)C)cc2c1 (stereo unspecified)	none
CCCCNS(=O)(=O)C1CCS(=O)(=O)C1 (stereo unspecified)	none
COc1ccc(-n2ccnc2SCC(=O)NCc2ccc3c(c2)OCO3)cc1	CYP2C19 inh 100, CYP2C9 inh 94
O=C1Nc2ccccc2S/C1=C/Nc1cccc(Cl)c1	none
FC(F)(F)C(Oc1nc(Nc2ccc(Cl)cc2)nc(N2CCOCC2)n1)C(F)(F)F	none (no result: CYP2C19 activ, CYP2C19 inh, CYP2C9 act, CYP2C9 inh)
CSc1nc(NC(C)=O)nc(C)c1Cl	none
CCn1c(SCc2nc(-c3ccccc3)no2)nc2ccccc21	CYP2C19 inh 88
O=C(CN1CCN(c2ccc(F)cc2)CC1)N1N=CCC1c1ccccc1 (stereo unspecified)	CYP2C19 inh 63
Cc1cc(C)c2c(=O)c3c(oc2c1)C(=O)N(CCO)C3c1cccc(O)c1 (stereo unspecified)	CYP2C19 inh 50, CYP2C9 inh 54
Cc1cc(C(=O)CN2C(=O)NC3(CCCc4ccccc43)C2=O)c(C)n1Cc1ccco1 (stereo unspecified)	CYP2C9 inh 73.9
CCCCC(=O)NCCc1ccc(S(N)(=O)=O)cc1	none
Cc1ccc(OCC(=O)Sc2ccc(C)cc2)cc1	CYP2C19 inh 52
Cc1cc(C(=O)COc2ccc(-c3nnco3)cc2)c(C)n1Cc1ccccc1	CYP2C19 inh 60.0, CYP2C9 inh 61.8
COC(=O)c1ccc(Cl)c(NC(=O)CSc2ncn[nH]2)c1	CYP2C19 inh 74.3
O=C(NCCc1c[nH]c2ccc(Cl)cc12)c1cccnc1	CYP2C19 inh 91, CYP2C9 inh 87
O=S(=O)(Nc1cccc2cn[nH]c12)c1ccc(F)cc1	CYP2C19 inh 82.1
COC(=O)c1ccc(COC(=O)CCc2nc(-c3ccccc3)c(-c3ccccc3)o2)cc1	CYP2C19 inh 67, CYP2C9 inh 86
Cc1ccc(SCc2[nH]nc3c2C(c2ccc(C)o2)C(C#N)=C(N)O3)cc1 (stereo unspecified)	none
CC(C)(C)c1ccc(C(=O)N2CCC(C(=O)NCC3CCCO3)CC2)cc1 (stereo unspecified)	none
Cc1ccc(-c2nc3ccccc3n2C)o1	CYP2C19 inh 67
O=C(CSc1nc2ccccc2c(=O)[nH]1)c1ccc(O)c(O)c1	CYP2C9 inh 77 (no result: sEH act, sEH inh)
O=C(CCCN1C(=O)c2ccccc2C1=O)Nc1c2c(nc3c1CCC3)CCC2	CYP2C9 inh 63
COc1ccc(N(CC(=O)Nc2cccc(SC)c2)S(C)(=O)=O)cc1Cl	CYP2C19 inh 59.0
CCC(c1nnnn1C(C)(C)CC)N(CCCN1CCOCC1)Cc1cc2cccc(C)c2[nH]c1=O (stereo unspecified)	none
O=C(N/N=C\c1ccc(-c2ccccc2[N+](=O)[O-])o1)C1COc2cc3ccccc3cc2O1 (stereo unspecified)	CYP2C9 inh 53
COc1ccc(OC)c2c(C)cc(N3CCN(C(=O)c4ccc(F)cc4)CC3)nc12	none
COCc1nnc(NC(=O)CCCCCN2C(=O)c3ccccc3C2=O)s1	CYP2C9 inh 63
CCn1c(C(O)c2ccc3c(c2)OCO3)nc2ccccc21 (stereo unspecified)	CYP2C19 inh 98
O=S(=O)(CCSc1ccccn1)c1nc2ccccc2s1	none
COc1ccc(S(=O)(=O)N2CC3CCCN3c3cc(C(F)(F)F)ccc32)cc1 (stereo unspecified)	CYP2C19 inh 92.3
CCOC(=O)C1CCN(c2ncnc3c2oc2ccc(Cl)cc23)CC1	CYP2C19 inh 80.5, CYP2C9 inh 53.0
CCn1nc(NC(=O)c2cccnc2)c2cc3cccc(C)c3nc21	none
COc1ccc(NC(=O)CSc2nnc(-c3ccccc3Cl)n2Cc2ccco2)c(OC)c1	CYP2C19 inh 55, CYP2C9 inh 51
O=C(Nc1cccc(Cn2cccn2)c1)c1cc2c(s1)CCCC2	CYP2C19 inh 54
